Here are results for 18 molecules from PubChem BioAssay (Tox21).

Structures are written as SMILES. Results filed as inconclusive are left out. Active and inactive are the calls of the source. Unless noted, the call rests on the fitted dose curve; in most records, active means well fitted curve in the direction sought with a large enough effect in the repeat runs; inconclusive means weak or mixed curves; inactive means no such curve, though single readings can be large; an effect the other way counts as inactive or inconclusive.

Test [1] is described as follows: qHTS assay to identify aromatase inhibitors - cell viability counter screen (AID 743084).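 Further: cells stimulated with testosterone during compound exposure; nearly all actives have a fitted effect of over 55% in size.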 Further: potency means the concentration at half of the fitted maximal effect. Conditions: MCF-7 aro ERE viability, CellTiter-Fluor, 24 h; series mostly up to 70.3 µM. Background: In qHTS, concentration-response curves come from the screen itself.
Test [2] has as its target Peroxisome proliferator-activated receptor gamma (Homo sapiens) (UniProt P37231). The test is described as follows: qHTS assay to identify small molecule agonists of the peroxisome proliferator-activated receptor gamma (PPARg) signaling pathway (AID 743094; active means well fitted activation curve with a large enough effect in the signal ratio in the repeat runs, not every such curve was filed as active; the % refers to the signal ratio). The settings on record: HEK293H PPARg-UAS-bla, beta-lactamase FRET ratio, 17 h; series mostly up to 57 µM. The gist of the method: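 Reporter activation was scored by fluorescence of cleaved LiveBLAzer B/G substrate (1 h, room temperature) in PPARg-bla HEK293H cells previously treated 17 h at 37C with DMSO-dissolved compounds.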

The nature of test [3]: qHTS assay to identify small molecule that activate the aryl hydrocarbon receptor (AhR) signaling pathway - cell viability counter screen (AID 743086). Further: nearly all actives have a fitted effect of over 45% in size. Further: potency means the concentration at half of the fitted maximal effect. Conditions: HepG2-AhR-luc viability, CellTiter-Fluor, 24 h; series mostly up to 70.3 µM. The gist of the method:
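HepG2-AhR-luc (HG2L7.5c1) cells, 4000/well, were preincubated 5 h at 37C, exposed to compound in qHTS format for 24 hr at 37C, then given CellTiter-Fluor for 30 min; viability was read as fluorescence in the reporter wells.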

The nature of test [4]: qHTS assay for small molecule activators of the heat shock response signaling pathway - cell viability counter screen (AID 743209). Further: nearly all actives have a fitted effect of over 50% in size. Further: potency means the concentration at half of the fitted maximal effect. The settings on record: HSE-bla HeLa viability, CellTiter-Glo luminescence, 5 h; series mostly up to 62.6 µM. The gist of the method:
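Viability of HSE-bla HeLa cells is measured with CellTiter-Glo in the wells already used for the reporter read. Compound exposure lasts 5 h at 37 C, and luminescence is read after 30 min at room temperature.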

Test [5] has as its target Aryl hydrocarbon receptor (Homo sapiens) (UniProt P35869). The test is described as follows: qHTS assay to identify small molecule that activate the aryl hydrocarbon receptor (AhR) signaling pathway (AID 743085).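 Further: HG2L7.5c1 human HepG2 liver cells with stably integrated DRE-driven firefly reporter; nearly all actives have a fitted effect of over 15% in size.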 The settings on record: HepG2 AhR-luc (HG2L7.5c1), luciferase, 24 h; series mostly up to 70.3 µM. In a few lines: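 Compounds were tested in HepG2 hepatocellular carcinoma cells harbouring a stably integrated luciferase gene under control of 20 DREs. Increased reporter signal after 24 h treatment at 37C was taken as AhR activation.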

The nature of test [6]: qHTS assay for small molecule agonists of the antioxidant response element (ARE) signaling pathway - cell viability counter screen (AID 743203; calls by dose curve; further: potency means the concentration at half of the fitted maximal effect; nearly all actives have a fitted effect of over 55% in size). The settings on record: ARE-bla HepG2 viability, CellTiter-Glo luminescence, 16 h; series mostly up to 73.3 µM. The gist of the method:
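Viability counter screen: stably transfected ARE-bla HepG2 line, 16 hrs compound exposure at 37C/5% CO2, ATP-based CellTiter-Glo luminescence measured in the reporter wells.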

A short description of test [7]: qHTS assay to identify small molecule antagonists of the peroxisome proliferator-activated receptor gamma (PPARg) signaling pathway - cell viability counter screen (AID 743194). Further: nearly all actives have a fitted effect of over 55% in size. Further: potency means the concentration at half of the fitted maximal effect. Conditions: PPARg-bla HEK293H viability, CellTiter-Glo luminescence, 17 h, co-treated with 50 nM rosiglitazone; series mostly up to 62.6 µM. In a few lines:
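PPARg-UAS-bla HEK293H cells were plated, rested 5 h at 37 C, then treated with compounds plus rosiglitazone (50 nM final) for 17 h at 37 C; viability was then read by CellTiter-Glo luminescence after 30 min at room temperature.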

For test [8], the target named is Peroxisome proliferator-activated receptor gamma (Homo sapiens) (UniProt P37231). The test is described as follows: qHTS assay to identify small molecule antagonists of the peroxisome proliferator-activated receptor gamma (PPARg) signaling pathway (AID 743191; calls by dose curve; further: potency means the concentration at half of the fitted maximal effect; nearly all actives have a fitted effect of over 30% in size). Conditions: HEK293H PPARg-UAS-bla, beta-lactamase ratio, antagonist, 17 h; series mostly up to 62.6 µM. In a few lines: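 GeneBLAzer PPARg UAS-bla HEK293H cells carrying a UAS-driven beta-lactamase reporter were plated at 3000 cells/well, preincubated 5 h at 37C, then given compound for 17 h at 37C; LiveBLAzer B/G FRET substrate was read after 1 h at room temperature.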
Sequence of Peroxisome proliferator-activated receptor gamma (Homo sapiens) (P37231 whole entry, looked up): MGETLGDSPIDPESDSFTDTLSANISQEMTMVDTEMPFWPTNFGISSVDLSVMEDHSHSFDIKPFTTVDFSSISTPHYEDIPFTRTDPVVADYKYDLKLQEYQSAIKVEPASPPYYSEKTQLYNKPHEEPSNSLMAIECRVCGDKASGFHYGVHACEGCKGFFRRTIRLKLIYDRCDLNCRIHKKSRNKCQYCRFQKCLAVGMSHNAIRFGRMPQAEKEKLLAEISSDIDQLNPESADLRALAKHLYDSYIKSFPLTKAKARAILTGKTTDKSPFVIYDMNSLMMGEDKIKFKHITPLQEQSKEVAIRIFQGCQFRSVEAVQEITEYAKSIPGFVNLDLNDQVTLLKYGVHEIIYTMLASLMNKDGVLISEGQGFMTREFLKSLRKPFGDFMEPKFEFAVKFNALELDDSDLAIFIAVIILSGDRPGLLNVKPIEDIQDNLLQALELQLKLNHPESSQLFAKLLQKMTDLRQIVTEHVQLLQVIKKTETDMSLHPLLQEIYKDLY

Sequence of Aryl hydrocarbon receptor (Homo sapiens) (P35869 whole entry, looked up): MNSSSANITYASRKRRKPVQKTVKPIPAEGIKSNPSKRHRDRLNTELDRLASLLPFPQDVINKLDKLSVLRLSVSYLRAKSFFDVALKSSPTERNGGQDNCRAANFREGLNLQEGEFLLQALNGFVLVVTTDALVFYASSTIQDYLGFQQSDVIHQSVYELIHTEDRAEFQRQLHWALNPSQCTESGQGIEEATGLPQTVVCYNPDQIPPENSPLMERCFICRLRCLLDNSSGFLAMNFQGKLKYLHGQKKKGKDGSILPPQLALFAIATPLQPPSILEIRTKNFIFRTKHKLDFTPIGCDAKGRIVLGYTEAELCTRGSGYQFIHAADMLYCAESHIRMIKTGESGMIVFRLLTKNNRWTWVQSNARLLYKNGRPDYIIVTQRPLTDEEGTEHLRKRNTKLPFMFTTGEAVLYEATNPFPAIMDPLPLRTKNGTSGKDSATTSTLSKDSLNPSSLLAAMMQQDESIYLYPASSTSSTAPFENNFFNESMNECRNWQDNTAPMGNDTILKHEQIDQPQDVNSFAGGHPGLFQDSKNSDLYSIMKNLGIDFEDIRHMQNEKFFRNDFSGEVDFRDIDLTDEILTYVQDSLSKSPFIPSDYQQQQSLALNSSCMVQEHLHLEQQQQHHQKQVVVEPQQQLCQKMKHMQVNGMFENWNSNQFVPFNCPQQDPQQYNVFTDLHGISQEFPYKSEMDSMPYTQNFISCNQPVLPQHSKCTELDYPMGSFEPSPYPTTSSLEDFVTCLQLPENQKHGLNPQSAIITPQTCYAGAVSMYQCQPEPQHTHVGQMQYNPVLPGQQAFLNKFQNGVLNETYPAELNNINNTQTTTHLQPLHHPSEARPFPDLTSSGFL

For `C[C@H](Cc1ccc(O)c(O)c1)[C@@H](C)Cc1ccc(O)c(O)c1`, the Potency result in test [1] and in test [2] was “inactive” throughout.
As to `COc1cc2c(cc1O)CCN[C@]21CS[C@@H]2c3c(OC(C)=O)c(C)c4c(c3[C@H](COC1=O)N1[C@@H]2[C@H]2c3c(cc(C)c(OC)c3O)C[C@@H]([C@@H]1O)N2C)OCO4`, the Potency in test [1] was 24.3 µM (active); in test [3], 0.0168 µM (active).
With `C[C@@H]1O[C@@H]1P(=O)(O)O`, the Potency result in test [1], in test [3] and in test [2] was “inactive” in each case.
With `CC(C)(COP(=O)(O)OP(=O)(O)OC[C@H]1O[C@@H](n2cnc3c(N)ncnc32)[C@H](O)[C@@H]1OP(=O)(O)O)C(O)C(=O)NCCC(=O)NCCS` (stereo not given in full), the Potency entry in test [1], in test [3] and in test [2] was “inactive” each time.
As for `Nc1nc(/C(=C/CC(=O)O)C(=O)N[C@@H]2C(=O)N3C(C(=O)O)=CCS[C@H]23)cs1`, the Potency result in test [1], in test [3] and in test [2] was “inactive” in each case.
For the molecule `c1ccc2occc2c1`, the Potency in test [1] was 68.6 µM (active). Besides, the Potency entry in test [2] and in test [4] was “inactive” in each case.
Regarding `c1ccc2c(c1)OCC(CN1CCCCC1)O2` (stereo not given), the Potency result in test [1], in test [3] and in test [2] was “inactive” throughout.
Regarding `CCCCCCCCCCCCCCCCCCNC(=O)OC1CCN(C(=O)OC[C@H](COC(=O)N(Cc2cccc[n+]2CC)C(=O)c2ccccc2OC)OC)CC1`, the Potency in test [1] was 29.8 µM (active); in test [6], 26.6 µM (active); in test [4], 23.7 µM (active). For the same molecule, in test [5], the Potency result is “inactive”.
With `Oc1ccc(Cl)c2c1CCC2`, the Potency entry in test [1], in test [3] and in test [2] was “inactive” in each case.
Regarding `C[C@H]1O[C@@H](O[C@H]2CC[C@@]3(C)[C@H](CC[C@@H]4[C@@H]3C[C@@H](O)[C@]3(C)[C@@H](C5=CC(=O)OC5)CC[C@]43O)C2)C[C@H](O)[C@@H]1O[C@H]1C[C@H](O)[C@H](O[C@H]2C[C@H](O)[C@H](O[C@@H]3O[C@H](CO)[C@@H](O)[C@H](O)[C@H]3O)[C@@H](C)O2)[C@@H](C)O1`, the Potency result in test [1] and in test [5] was “inactive” in each case. Besides, the results for the Potency in test [7], in test [6] and in test [4] were 0.15 µM (active), 0.075 µM (active) and 1.06 µM (active), respectively.
Turning to `CC(=O)[C@]1(O)Cc2c(O)c3c(c(O)c2[C@@H](O[C@H]2C[C@H](N)[C@H](O)[C@H](C)O2)C1)C(=O)c1ccccc1C3=O`, the figures for the Potency in test [1], in test [3] and in test [8] were 13.3 µM (active), 13.3 µM (active) and 4.22 µM (active), respectively. In test [7], the Potency entry is “inactive”.
Turning to `Cc1cc(C(=O)NCCc2ccc(S(=O)(=O)NC(=O)NN3CCCCCC3)cc2)no1`, the Potency result in test [1], in test [3] and in test [2] was “inactive” throughout.
Turning to `COc1cc2c(cc1OC)[C@@H](Cc1cc(OC)c(OC)c(OC)c1)[N+](C)(CCCOC(=O)CC/C=C/CCC(=O)OCCC[N+]1(C)CCc3cc(OC)c(OC)cc3[C@H]1Cc1cc(OC)c(OC)c(OC)c1)CC2` (stereo not given in full), the Potency result in test [1] and in test [3] was “inactive” throughout.
Consider `C[Se]CC[C@H](N)C(=O)O`, for which the Potency result in test [1] and in test [2] was “inactive” each time.
For the molecule `CCCCCCCCCC[N+](C)(CCCCCCCCCC)CCC[Si](OC)(OC)OC`, the Potency is 61.1 µM (active) in test [1], 30.9 µM (active) in test [7] and 13.8 µM (active) in test [4]. The Potency result in test [5] was “inactive”.
With `C=CCc1cc(S(=O)(=O)c2ccc(O)c(CC=C)c2)ccc1O`, the Potency result in test [1], in test [2] and in test [4] was “inactive” each time.
Consider `CN(Cc1ccccc1)Cc1ccccc1`, for which the Potency result in test [1], in test [3] and in test [2] was “inactive” in each case.
In the case of `c1ccc(-n2cnnn2)cc1`, the Potency entry in test [1], in test [3] and in test [2] was “inactive” throughout.
